Measured values from PubChem BioAssay.
The source made the active and inactive calls.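 The calls were made as follows, unless noted: active = NADPH fluorescence slope more negative than the mean of all samples by about 3 SD, 99.7% confidence; inactive = the rest.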

How the values were obtained:
[1] = inhibitors of TNFa-induced NFkB p65 translocation, primary screen, imaging, HUVEC, MLSMR starter and 10KST1 sets (AID 438;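 active = inhibition above 20% together with a positive visual image hit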;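 also: compound added about 3h40 before a 20 min TNFalpha stimulation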;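 as to inhibition: signal is the nuclear over cytoplasmic p65 intensity ratio per well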); settings: HUVEC TNFa-induced p65 nuclear translocation; cell count: measured here: nuclei count (cytotoxicity indicator), at 2.08 µM; inhibition: at 2 µM, stronger effect = higher value, 0% TNFa-plus-vehicle, 100% no-TNFa wells
[2] = reduction of polyQ htt aggregates in cells – imaging, exon1htt(103Q)mCFP cells, high-content imaging, primary screen (AID 483;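 active = visual image review flags a hit and inhibition of aggregation exceeds 20%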;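 also: compound exposure lasted 3 days before fixation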;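 as to nuclei count: percent of the per-plate median nuclei count of sample wells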); settings: exon1htt(103Q)mCFP cell line, aggregate imaging, at 2 µM; inhibition of aggregation: stronger effect = higher value; nuclei count: measured here: cell count, toxicity
[3] = endothelial E-selectin expression blockers – imaging, HUVEC, immunofluorescence, MLSMR starter and 10KST1 sets, primary screen (AID 487;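 active = visually confirmed hit in the image check and inhibition above 20%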;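 as to inhibition: signal is fraction of cell area covered by stained E-selectin grains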;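 as to nuclei count: 100% = median nuclei count of all wells on the same plate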); settings: HUVEC TNFalpha-induced E-selectin immunofluorescence imaging, at 2 µM; inhibition: stronger effect = higher value; nuclei count: measured here: cell number, toxicity
[4] = target: Voltage-gated potassium channel subunit beta-2 (Rattus norvegicus) (UniProt P62483); experiment: inhibitors of rat Kvbeta2 reductase activity – biochemical, NADPH fluorescence, primary screen (AID 622;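 active = fluorescence slope higher than the sample average by over 3 SD, cut at about -0.22 in these data, passing the limit was not always enough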;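 also: slope of raw intensity against log time taken from 70 to 1610 s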); settings: recombinant KvBeta, 4-cyanobenzaldehyde reduction, at 10 µM, stronger effect = higher value
Voltage-gated potassium channel subunit beta-2 (Rattus norvegicus), sequence (P62483 whole entry, looked up): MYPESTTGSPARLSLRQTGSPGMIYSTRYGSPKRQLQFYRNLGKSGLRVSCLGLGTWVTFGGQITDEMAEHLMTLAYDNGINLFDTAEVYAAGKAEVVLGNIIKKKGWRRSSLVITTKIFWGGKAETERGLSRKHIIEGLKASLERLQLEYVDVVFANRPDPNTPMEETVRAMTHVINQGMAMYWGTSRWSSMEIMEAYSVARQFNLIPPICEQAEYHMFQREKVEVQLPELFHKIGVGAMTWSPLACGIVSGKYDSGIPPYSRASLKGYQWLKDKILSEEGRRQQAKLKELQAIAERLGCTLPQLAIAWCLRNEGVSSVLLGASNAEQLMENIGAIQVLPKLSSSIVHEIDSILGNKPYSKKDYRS

[5] = target: Voltage-gated potassium channel subunit beta-2 (Rattus norvegicus) (UniProt P62483); experiment: enhancers of rat Kvbeta2 NADPH turnover – biochemical, NADPH fluorescence, primary screen (AID 623); settings: Recombinant KvBeta, NADPH fluorescence decrease slope, 10 min; at 10 µM; stronger effect = lower value;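 also: fluorescence intensity change per second fitted from 20 to 320 s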
[6] = target: Alpha-2C adrenergic receptor (Homo sapiens) (UniProt P18825); experiment: compounds altering alpha2C-coupled GIRK flux – cell-based, HEK293 alpha2C/GIRK1/2, thallium flux, primary screen (AID 624;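 active = fluorescence slope after compound addition differing from the mean of all screened samples at 99.7% confidence, in either direction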;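 also: slope of fluorescence ratio to pre-addition baseline per second over 15 to 24 s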); settings: thallium flux BTC fluorescence, at 10 µM, actives lie on both sides
Alpha-2C adrenergic receptor (Homo sapiens), sequence (P18825 whole entry, looked up): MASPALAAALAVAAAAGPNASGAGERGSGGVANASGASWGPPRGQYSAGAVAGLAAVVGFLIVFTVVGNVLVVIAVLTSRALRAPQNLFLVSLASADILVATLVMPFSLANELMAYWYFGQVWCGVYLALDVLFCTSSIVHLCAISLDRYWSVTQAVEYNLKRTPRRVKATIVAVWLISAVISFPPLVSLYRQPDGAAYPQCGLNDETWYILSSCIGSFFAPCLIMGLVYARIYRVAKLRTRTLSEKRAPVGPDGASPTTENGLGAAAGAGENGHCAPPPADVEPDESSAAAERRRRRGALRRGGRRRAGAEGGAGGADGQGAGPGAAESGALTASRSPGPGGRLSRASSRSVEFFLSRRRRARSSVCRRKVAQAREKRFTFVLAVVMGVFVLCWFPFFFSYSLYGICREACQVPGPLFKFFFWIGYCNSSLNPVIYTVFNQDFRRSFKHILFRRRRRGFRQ

[7] = blockers of RIG-like receptor reporter activation – cell-based, Sendai virus stimulus, luciferase, 10K MLSCN set, TLR/RLR signaling modifier project, primary screen (AID 602276;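 active = inhibition at or above 50% at 10 µM; inactive = inhibition below 50%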;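 also: firefly luciferase from ISG56 promoter only with Renilla not read in this screen; 0% = Sendai virus plus DMSO and 100% = medium plus DMSO without virus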); settings: HEK293 RL24 IRF3 luciferase reporter, at 10 µM, stronger effect = higher value
[8] = TLR3 IRF3 reporter activation blockers – cell-based, poly I:C stimulus, luciferase, 10K MLSCN set, primary screen (AID 602277;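 active = inhibition of the reporter signal at or above 50%; inactive = inhibition below 50%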); settings: HEK293-TLR3 RL24 IRF3 luciferase reporter, at 10 µM, stronger effect = higher value

CCOC(=O)N1CCN(S(=O)(=O)c2ccc(F)c(C(=O)Nc3cc(C)cc(C)c3)c2)CC1
cell count [1]: 578
inhibition [1]: -19.7% (inactive)
inhibition of aggregation [2]: 16.1% (inactive)
nuclei count [2]: 62.7%
inhibition [3]: -87% (inactive)
nuclei count [3]: 111%
fluorescence slope [4]: -0.393 (inactive)
NADPH fluorescence slope [5]: -1.2e-05 (inactive)
slope [6]: 0.00302 (inactive)
inhibition [7]: 1.83% (inactive)
inhibition [8]: 14.3% (inactive)

COc1ccc(C(c2nnnn2C2CCCC2)N2CCC(C)CC2)c(OC)c1 (configuration not stated)
cell count [1]: 584
inhibition [1]: -7.1% (inactive)
inhibition of aggregation [2]: -6.5% (inactive)
nuclei count [2]: 102%
inhibition [3]: -5.7% (inactive)
nuclei count [3]: 109%
fluorescence slope [4]: -0.571 (inactive)
NADPH fluorescence slope [5]: 1.2e-05 (inactive)
slope [6]: 0.005 (inactive)
inhibition [7]: 2.52% (inactive)
inhibition [8]: 3.27% (inactive)

CCOC(=O)N1CCC(NC(=O)CSCc2nc(-c3cccc(OC)c3)oc2C)CC1
cell count [1]: 292
inhibition [1]: 4.4% (inactive)
inhibition of aggregation [2]: -9% (inactive)
nuclei count [2]: 94.6%
inhibition [3]: -30.2% (inactive)
nuclei count [3]: 124%
fluorescence slope [4]: -0.498 (inactive)
NADPH fluorescence slope [5]: -5.4e-05 (inactive)
slope [6]: 0.00445 (inactive)
inhibition [7]: 9% (inactive)
inhibition [8]: -6.15% (inactive)

c1cn(C23CC4CC(CC(C4)C2)C3)cn1
cell count [1]: 362
inhibition [1]: 0.8% (inactive)
inhibition of aggregation [2]: -9.2% (inactive)
nuclei count [2]: 108%
inhibition [3]: 45.7% (inactive)
nuclei count [3]: 110%
fluorescence slope [4]: -0.489 (inactive)
NADPH fluorescence slope [5]: -5.6e-05 (inactive)
slope [6]: 0.00411 (inactive)
inhibition [7]: 11.8% (inactive)
inhibition [8]: 16.7% (inactive)

CSc1c(C#N)c(N)c(C#N)c2c1COC(C)(C)C2
cell count [1]: 723
inhibition [1]: -2.6% (inactive)
inhibition of aggregation [2]: -6.1% (inactive)
nuclei count [2]: 83%
inhibition [3]: -34% (inactive)
nuclei count [3]: 103%
fluorescence slope [4]: -0.501 (inactive)
NADPH fluorescence slope [5]: -4.2e-05 (inactive)
slope [6]: 0.00561 (inactive)
inhibition [7]: 17.3% (inactive)
inhibition [8]: 25.5% (inactive)

CN(CCc1ccccn1)c1ncnc2[nH]ncc12
cell count [1]: 591
inhibition [1]: 8.1% (inactive)
inhibition of aggregation [2]: -1.4% (inactive)
nuclei count [2]: 71.8%
inhibition [3]: 55.8% (active)
nuclei count [3]: 63.8%
fluorescence slope [4]: -0.325 (inactive)
NADPH fluorescence slope [5]: -3.6e-05 (inactive)
slope [6]: 0.0053 (inactive)
inhibition [7]: -24.6% (inactive)
inhibition [8]: -53.4% (inactive)

COc1ccc2cc(C(=O)NCc3ccco3)c(=Nc3ccc(C(=O)O)cc3)oc2c1
cell count [1]: 507
inhibition [1]: -12.8% (inactive)
inhibition of aggregation [2]: 19% (inactive)
nuclei count [2]: 96.3%
inhibition [3]: -56.7% (inactive)
nuclei count [3]: 120%
fluorescence slope [4]: -0.372 (inactive)
NADPH fluorescence slope [5]: -5.2e-05 (inactive)
slope [6]: 0.00401 (inactive)
inhibition [7]: 16.4% (inactive)
inhibition [8]: 3.42% (inactive)

Cc1ccc(-c2nc3cnccn3c2Nc2ccc3c(c2)OCO3)o1
cell count [1]: 913
inhibition [1]: 2.3% (inactive)
inhibition of aggregation [2]: 2.9% (inactive)
nuclei count [2]: 130%
inhibition [3]: -109% (inactive)
nuclei count [3]: 114%
fluorescence slope [4]: -0.483 (inactive)
NADPH fluorescence slope [5]: -6.6e-05 (inactive)
slope [6]: 0.00517 (inactive)
inhibition [7]: 5.62% (inactive)
inhibition [8]: 34.7% (inactive)

CCN(Cc1cc2ccccc2[nH]c1=O)S(=O)(=O)c1ccccc1
cell count [1]: 642
inhibition [1]: 7.5% (inactive)
inhibition of aggregation [2]: 9.9% (inactive)
nuclei count [2]: 104%
inhibition [3]: 38.9% (inactive)
nuclei count [3]: 104%
fluorescence slope [4]: -0.627 (inactive)
NADPH fluorescence slope [5]: 1.2e-05 (inactive)
slope [6]: 0.00647 (inactive)
inhibition [7]: 12.2% (inactive)
inhibition [8]: 5.79% (inactive)

Cc1onc(-c2ccccc2Cl)c1C(=O)N1CCc2ccccc21
cell count [1]: 398
inhibition [1]: -1.3% (inactive)
inhibition of aggregation [2]: -6.4% (inactive)
nuclei count [2]: 104%
inhibition [3]: -43.1% (inactive)
nuclei count [3]: 110%
fluorescence slope [4]: -0.405 (inactive)
NADPH fluorescence slope [5]: 9.6e-06 (inactive)
slope [6]: 0.00452 (inactive)
inhibition [7]: 10.6% (inactive)
inhibition [8]: 34.8% (inactive)

COc1ccc(-c2nc(C(N)=O)c3[nH]c(=O)n(-c4cccc(Cl)c4)c3n2)cc1OC
cell count [1]: 743
inhibition [1]: -1% (inactive)
inhibition of aggregation [2]: 7.2% (inactive)
nuclei count [2]: 100%
inhibition [3]: -63.8% (inactive)
nuclei count [3]: 114%
fluorescence slope [4]: -0.521 (inactive)
NADPH fluorescence slope [5]: -3e-05 (inactive)
slope [6]: 0.00698 (inactive)
inhibition [7]: 3.83% (inactive)
inhibition [8]: 6.23% (inactive)

CCN(Cc1cc2cc(OC)ccc2[nH]c1=O)C(=O)c1ccncc1
cell count [1]: 458
inhibition [1]: -1% (inactive)
inhibition of aggregation [2]: -12.3% (inactive)
nuclei count [2]: 111%
inhibition [3]: -34.1% (inactive)
nuclei count [3]: 198%
fluorescence slope [4]: -0.498 (inactive)
NADPH fluorescence slope [5]: 4.7e-05 (inactive)
slope [6]: 0.00638 (inactive)
inhibition [7]: 13.5% (inactive)
inhibition [8]: 20.1% (inactive)
